The panel holds about 83,000 compounds, 20% with a hit somewhere; the sample as a whole holds those more often.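 Step 1: grow cells in 96-well plates. Step 2: add test compound at a single concentration. Step 3: incubate 48 h. Step 4: record percent growth.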 Unmarked numbers belong to inactive results. Active and inactive are the calls of the source. How the source made its calls: active means growth percent below 10; inactive means the rest.
Assays:
Experiment in all cases: NCI-60 one-dose screen, 48 h (100 = growth as untreated, 0 = no growth, -100 = all killed)
Settings in all cases: 10 µM unless noted
SR leukemia = test system: SR leukemia
RPMI-8226 leukemia = test system: RPMI-8226 leukemia
OVCAR-4 ovarian = test system: OVCAR-4 ovarian
SK-OV-3 ovarian = test system: SK-OV-3 ovarian
IGROV1 ovarian = test system: IGROV1 ovarian
OVCAR-3 ovarian = test system: OVCAR-3 ovarian
HS 578T breast = test system: HS 578T breast
NCI/ADR-RES ovarian = test system: NCI/ADR-RES ovarian
OVCAR-5 ovarian = test system: OVCAR-5 ovarian
OVCAR-8 ovarian = test system: OVCAR-8 ovarian

Row | Compound | growth (SR leukemia) | growth (RPMI-8226 leukemia) | growth (OVCAR-4 ovarian) | growth (SK-OV-3 ovarian) | growth (IGROV1 ovarian) | growth (OVCAR-3 ovarian) | growth (HS 578T breast) | growth (NCI/ADR-RES ovarian) | growth (OVCAR-5 ovarian) | growth (OVCAR-8 ovarian)
1 | COc1cnc2c(c1)C(=O)c1c-2n(CCCNC2=NCCS2)c(=O)c2cc([N+](=O)[O-])ccc12 | -9.1% (active) | -32.1% (active) | -71.9% (active) | 9.4% (active) | -0.756% (active) | -71.1% (active) | 69.9% | -8.56% (active) |  | 
2 | [B-][N+](CC)(CC)c1ccccc1 | 74.7% | 108% | 103% | 109% | 112% | 112% | 120% | 110% | 86.9% | 
3 | COc1ccc2nc(-c3c(-c4ccccc4)nc4ncccn34)[nH]c2c1 | 90.3% | 88% | 93.2% | 109% | 111% | 108% |  | 108% | 97.9% | 
4 | O=C1NC(=Nc2ccc(S(=O)(=O)Nc3nccs3)cc2)S/C1=C\c1coc2ccccc2c1=O | 88.9% | 101% | 102% | 91.5% | 98.1% | 117% | 90.8% | 106% | 121% | 
5 | Fc1ccc(Nc2nc(Nc3ccc(-c4nc5ccccc5[nH]4)cc3)nc(N3CCCC3)n2)cc1 | 10.7% | -11.6% (active) | 88.6% | 75.1% | 83% | 94.4% | 84.6% | 63% | 97.4% | 
6 | C/C(=N\Nc1cc(C)c2ccccc2n1)c1ccccn1 | 1.94% (active) | -24% (active) | -8.85% (active) | 22.3% | -26.7% (active) | -0.251% (active) | 35.6% | -8.13% (active) | 20.6% | 
7 | COc1cc2c(cc1-c1c(C)noc1C)ncc1nc(C3CCCCC3)n([C@@H](C)COC(F)F)c12 | 14.5% | 13.3% | 41.8% | 4.85% (active) | 43.8% | 35.6% | 14.3% | 37% | 76.6% | 
8 | c1ccc2[nH]c(-c3cc(-c4ccc5c(c4)OCO5)n[nH]3)nc2c1 | 28% | 7.45% (active) | 60.5% | 76.9% | 56.6% | 40.8% |  | 59.6% | 86.4% | 
9 | COc1ccc(-c2nc3ncccn3c2-c2nc3ccc(Br)cc3[nH]2)cc1 | 61.1% | 60.6% | 101% | 105% | 94% | 72.7% |  | 87.3% | 95.6% | 
10 | Cc1cc(Nc2ccc(F)cc2)nc(N2CCN(c3ccnc4cc(Cl)ccc34)CC2)n1 | 2.7% (active) | 12.5% |  | 46.8% | 31.6% | 24.1% | 39.3% | 13.5% | 8.2% (active) | 
11 | CCCCC[C@H]1C/C=C2/C(=O)C=C[C@@H]2C/C=C\CCCC(=O)O[C@@H](CCCCC)C/C=C2/C(=O)C=C[C@@H]2C/C=C\CCCC(=O)O1 | -21.5% (active) | -30.4% (active) | -74.3% (active) | -52.7% (active) | -68.3% (active) | -93.5% (active) | 4.33% (active) | -2.14% (active) | -68.2% (active) | 
12 | O=C(N/N=C/c1ccccc1SSc1ccccc1/C=N/NC(=O)c1ccccc1)c1ccccc1 | 18.9% | 31.1% | 38.5% | 43% | 30.6% | 31.1% | 75.4% | 9.77% (active) | 85.2% | 
13 | COc1cnc2c(c1)C(=O)c1c-2n(CCCNC(C)C)c(=O)c2cc([N+](=O)[O-])ccc12 | -7.62% (active) | -25.1% (active) | -68.9% (active) | -66.8% (active) | -56.4% (active) | -74.3% (active) | -31% (active) | -39.9% (active) | -46.6% (active) | 
14 | CCc1ccc(-c2ccc(Nc3ccccc3)nn2)cc1S(N)(=O)=O | 9.58% (active) | 27.8% | 87.1% | 96.8% | 106% | 63.8% | 84.1% | 85.6% | 93% | 
15 | COc1ccc2c(c1)C/C(=C\c1cc(-c3ccc4c(c3)OCO4)n[nH]1)C2=O | 73.7% | 45.8% | 90.9% | 95.6% | 99.1% | 71.3% |  | 109% | 98.3% | 
16 | COc1ccc2c(c1)C/C(=C\c1cc(-c3cc(OC)c(OC)c(OC)c3)n[nH]1)C2=O | 57.8% | 52.8% | 82.2% | 102% | 106% | 93.6% | 91.8% |  |  | 
17 | CC(C)(C)c1cc(-n2c(-c3ccc(Cl)cc3)nc3cc(C(=O)Nc4ccc(Cl)cc4)ccc32)n[nH]1 | 70.3% | 51.1% | 56.4% | 99.8% | 40.3% | 45.8% | 55.8% | 40.4% | 93% | 
18 | COc1cccc(NC(=O)c2sc3nc4c(cc3c2N)C(=O)CCC4)c1 | 3.01% (active) | 0.464% (active) | 58.9% | -2.7% (active) | 49.2% | -2.17% (active) |  | -31.2% (active) | 50% | 
19 | CCCCC[C@H]1CC=C2C(=O)C=C[C@@H]2CC=CCCCC(=O)O[C@@H](CCCCC)CC=C2C(=O)C=C[C@@H]2CC=CCCCC(=O)O[C@@H](CCCCC)CC=C2C(=O)C=C[C@@H]2CC=CCCCC(=O)O1 | -6.53% [8.75 µM] (active) | -9.62% [8.75 µM] (active) | 22.4% [8.75 µM] | 36.7% [8.75 µM] | -46.1% [8.75 µM] (active) | -54.2% [8.75 µM] (active) | 40.2% [8.75 µM] | 49.8% [8.75 µM] | -23.7% [8.75 µM] (active) | 
20 | COc1ccc2c(c1)c1nc3cc(C)c(C)cc3nc1n2CCN(C)C | -8.86% (active) | -16.3% (active) | 19.8% | 27.5% | -7.58% (active) | 27.1% | 44.6% | -70.3% (active) | -2.58% (active) | 
21 | COC(=O)[C@@H]1[C@H]2C[C@H]3c4[nH]c5cc(OC)ccc5c4CCN3C[C@@H]2C[C@H](OC(=O)/C=C/c2ccnc(OC)c2)[C@H]1OC | 73.1% | 69.6% |  | 96% | 83.2% | 90.3% | 90.9% | 81.6% | 102% | 
22 | O=C(NO)c1ccc(Cn2c(=O)n(CCc3ccc(O)cc3)c(=O)c3ccccc32)cc1 | 16.5% | 31.6% | 56.4% | 86.7% | 74.9% | 18.9% | 58.8% | 92.8% | 86% | 
23 | COc1cc(-c2cc(-c3nc4ccccc4[nH]3)[nH]n2)cc(OC)c1OC | 11.1% | -24.9% (active) | 44.3% | 42.4% | 47.4% | 33.8% |  | 36.2% | 93.9% | 
24 | COc1ccc(-c2cc(/C=C/C(=O)c3ccc(OC)c(OC)c3)[nH]n2)cc1 | -32.7% (active) | -48.4% (active) | 32.7% | 49.3% | 61% | -14.6% (active) |  |  |  | 
25 | Cn1cccc1/C=C1/SC(=S)N(CCc2ccc(O)cc2)C1=O | 24.1% |  | 89.4% | 83.5% | 45.7% | 39.4% | 67.7% | 16.3% | 95.9% | 67.1%
26 | CCN1CCN(C(=O)[C@]23CCC(C)(C)C[C@@H]2C2=CC[C@@H]4[C@@]5(C)C/C(=C/c6cccnc6)C(=O)C(C)(C)[C@@H]5CC[C@@]4(C)[C@]2(C)CC3)CC1 | 4.78% (active) |  | 7.28% (active) | 56% | 51.6% | 28.6% | 54.6% | 8.32% (active) | 83.8% | 27.1%
27 | C[C@@H]1CCCCCCCCC[C@H](O)C(=O)C[C@@H](SC[C@@H](O)C(=O)O)C(=O)O1 | 74.4% |  | 110% | 104% | 115% | 107% | 113% | 106% | 104% | 94.5%
28 | COC(=O)[C@]12CC[C@@H](C(=O)/C=C/c3cccnc3)[C@@H]1[C@H]1CC[C@@H]3[C@@]4(C)C/C(=C/c5cccnc5)C(=O)C(C)(C)[C@@H]4CC[C@@]3(C)[C@]1(C)CC2 | -14.1% (active) |  | -39.2% (active) | -23.1% (active) | -87.9% (active) | -93.2% (active) | -49.1% (active) | -39.4% (active) | -62.7% (active) | -34.3% (active)
29 | COc1cccc(-c2nn(-c3ccccc3)cc2-c2ccnc(NCCCN)c2)c1 | -10.5% (active) |  | 63.8% | 70.9% | 54.4% | 29.2% | 43.6% | 25% | 95.8% | 62%

Source: PubChem BioAssay (NCI)
